# Bioassay records from PubChem.
# Most compounds without a hit are left out; they make up all but 2.1% or so of the library.
# YB-1 expression: YB-1 expression inhibition; delta delta Cp (YB-1 minus CDIP) (concentration not given with the values); U2OS, qRT-PCR YB-1 vs CDIP delta delta Cp, 16 h; active compounds read high; zero = DMSO, each unit about twofold; hit rate 0.37% among 30,000; AID 434959;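 active = delta delta Cp rounded down to an integer at or above 3, about 3 SD of DMSO wells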;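 note: higher means less YB-1 transcript or more CDIP transcript relative to DMSO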
# ROS inducer: cancer cell ROS induction; U2OS ROS induction, H2DCF-DA fluorescence; ROS induction (% of piperlongumine), % at 10 µM; hit rate 2% among 46,000; AID 624156; in the data active = ROS induction above about 79%, passing the limit was not always enough;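 note: 0% = DMSO vehicle median and 100% = reference compound median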
# * hit, by the source's call; / = no result given.
SMILES,YB-1 expression,ROS inducer
Cc1cc(C(=O)Nc2cccc3c2O[C@@H](CN(C)S(=O)(=O)c2cccs2)[C@@H](C)CN([C@@H](C)CO)C3=O)n(C)n1,0.72,1.3
COc1ccccc1CNC(=O)c1ccc2c(c1)N(Cc1ccc(F)cc1Cl)C(=O)CS2,/,11.3
Cc1nn(-c2ccccc2)nc1CNS(=O)(=O)c1ccc2c(c1)OCCN2C,/,-8.8
C[C@H](CO)N1C[C@H](C)[C@H](CN(C)S(=O)(=O)c2ccc(F)cc2)Oc2ncc(-c3cccc(C(F)(F)F)c3)cc2C1=O,-0.0637,116.3*
COc1ccc(-c2nc(CNS(=O)(=O)N(C)C)cs2)cc1,/,1.1
COc1ccccc1NC(=O)C1=C(C)Nc2ncnn2C1c1ccccc1C(=O)O (stereo unspecified),/,-5.7
CC(C)NC(=O)Nc1ccc2c(c1)CC(=O)N([C@@H](C)CO)C[C@H](C)[C@H](CN(C)Cc1ccncc1)O2,0.111,11.0
CS(=O)(=O)N(Cc1cccc(F)c1)n1c(SCc2cccc(F)c2)nc2ccccc2c1=O,/,2.3
CCOC(=O)C(C)(C)Sc1nc2c(c(=O)n1-c1ccc(F)cc1)SCC2,/,33.5
CC(C)NC(=O)N(C)C[C@H]1Oc2c(NC(=O)c3ccncc3)cccc2C(=O)N([C@H](C)CO)C[C@H]1C,-0.836,-5.9
COc1cc(OC)c(NC(=O)c2c(C)nn(-c3ccccc3)c2-n2cccc2)cc1Cl,/,26.2
COc1ccc(C#Cc2ccc3c(c2)[C@]2(C(=O)N3)[C@H](c3ccc(OCCO)cc3)N3[C@H](c4ccccc4)[C@H](c4ccccc4)OC(=O)[C@H]3[C@@H]2C(=O)N2CCN(c3ncccn3)CC2)cc1,0.12,18.8
COC(=O)c1cc(O)cc(OC)c1C(=O)c1c(O)cc(C)cc1OC,0.591,-6.0
C[C@H](CO)N1C[C@H](C)[C@H](CN(C)C(=O)Nc2ccccc2)Oc2c(NC(=O)Nc3ccc(F)cc3)cccc2C1=O,3.05*,-0.4
COc1ccc(C2=NN(C(=O)CSCc3ccco3)C(c3cccc(OC)c3OC)C2)cc1 (stereo unspecified),/,68.8
Cc1cc(C(=O)Nc2cccc3c2O[C@H](CN(C)Cc2ccc(-c4ccccc4)cc2)[C@@H](C)CN([C@H](C)CO)C3=O)n(C)n1,-0.177,195.5*
CS/C(NCC1CC1)=C(/C#N)C(=O)c1ccc(Cl)cc1,-0.471,195.9*
CS(=O)(=O)N(CC(=O)Nc1c(F)cccc1F)c1cccc(Cl)c1Cl,/,5.9
C=CCNc1ncnc2c1c(-c1ccccc1)cn2-c1ccc(OCC)cc1,/,46.3
COc1ccc(OC)c(C(O)CNC(=O)CN)c1 (stereo unspecified),-0.422,122.2*
COC(=O)c1ccc(OC)c(Br)c1,/,7.5
C[C@H](CO)N1C[C@H](C)[C@H](CN(C)C(=O)Nc2ccc(C(F)(F)F)cc2)Oc2ccc(NC(=O)NC3CCCCC3)cc2C1=O,-0.587,99.1*
O=C(NCc1ccccc1)[C@@]1(CCS(=O)(=O)c2ccccc2)N=C(c2ccc(OCCCO)cc2)O[C@H]1c1ccccc1,-0.331,78.3*
S=C1NCN(C2CCCCC2)CN1,0.444,-2.4
COc1ccc(CN(C)C[C@@H]2OCCCC[C@@H](C)Oc3ccc(NS(=O)(=O)c4ccc(Cl)cc4)cc3C(=O)N([C@H](C)CO)C[C@@H]2C)cc1,0.23,58.5
SMILES,YB-1 expression,ROS inducer
Cc1cccc(-n2ncc3c(Nc4ccc(-c5ccccc5)cc4)ncnc32)c1,/,4.2
CCN(CC(=O)Nc1cccc(C)c1)S(=O)(=O)c1ccc(Br)cc1,/,130.5*
CCc1ccc2c(c1)=C(c1[nH]c(=S)[nH]c1O)C(=O)N=2,0.242,124.3*
C[C@@H]1CCCCO[C@@H](CN(C)C(=O)CCCN(C)C)[C@@H](C)CN([C@H](C)CO)C(=O)c2cc(NS(C)(=O)=O)ccc2O1,9.69*,-8.5
O=C1c2ccccc2C2=Nc3ccccc3SC(c3ccc(F)cc3)C12 (stereo unspecified),/,20.5
CCCCc1[nH]nc2c1C1(CCCCC1)C(C#N)=C(N)O2,/,-13.4
O=C1C(=O)N(c2ccccn2)C(c2ccccc2)C1C(=O)c1cccs1 (stereo unspecified),/,-9.3
COc1ccc(CN(C)C[C@@H]2OCCCC[C@@H](C)Oc3ccc(NC(=O)c4ccncc4)cc3C(=O)N([C@H](C)CO)C[C@@H]2C)cc1,-0.217,11.6
COc1ccc(Cn2c(SCc3cccc(C(F)(F)F)c3)nc3ncccc3c2=O)cc1,/,15.5
C[C@@H]1CN([C@H](C)CO)C(=O)c2cc(NC(=O)CCCCCC(=O)Nc3ccccc3N)ccc2O[C@H]1CN(C)C(=O)Nc1ccc(F)cc1,0.135,2.4
O=C(Nc1cccc(F)c1)c1cccc(-c2cc3ccccc3oc2=O)c1,/,-3.7
C[C@H]1CN([C@@H](C)CO)C(=O)Cc2cc(NC(=O)Cc3cn(C)c4ccccc34)ccc2O[C@H]1CN(C)CC1CCCCC1,0.38,10.8
Cc1ccc(/C=C/c2onc3c(=O)[nH]nc(C)c23)cc1,/,118.8*
CC1(C)CC(C)(c2ccccc2)c2cc(SC#N)ccc2N1 (stereo unspecified),0.172,113.6*
O=C(Nc1ccc(Cl)cc1)N1N=C2c3ccccc3CCC2C1c1cccs1 (stereo unspecified),-0.0352,66.2
COc1ccc(C(=O)NCc2cccnc2)cc1C(=O)NCc1cccnc1,-0.0974,-3.1
COC(=O)C(CC#Cc1ccc2c(c1)[C@]1(C(=O)N2)[C@H](c2ccc(O)cc2)N2[C@H](c3ccccc3)[C@H](c3ccccc3)OC(=O)[C@H]2[C@@H]1C(=O)N1CCCCCCC1)C(=O)OC,0.0946,39.6
Cc1noc(C)c1NC(=O)N(C)C[C@H]1Oc2ccc(NC(=O)Nc3ccc(F)cc3)cc2C(=O)N([C@@H](C)CO)C[C@@H]1C,0.0454,-5.8
CC(=O)N1c2ccccc2C(C)(c2ccccc2)CC1(C)C (stereo unspecified),-0.15,26.9
NS(=O)(=O)c1ccc(CCNC(=O)c2cccn3c(=O)c4cc5ccccc5cc4nc23)cc1,/,27.7
CO[C@H]1C[C@@H]2CC[C@@H](C)[C@@](O)(O2)C(=O)C(=O)N2CCCC[C@H]2C(=O)O[C@H]([C@H](C)C[C@@H]2CC[C@@H](O)[C@H](OC)C2)CC(=O)[C@H](C)/C=C(\C)[C@@H](O)[C@@H](OC)C(=O)[C@H](C)C[C@H](C)/C=C/C=C/C=C\1C,1.05,98.4*
Cc1ccc(S(=O)(=O)N(C)C[C@H]2Oc3ccc(NS(=O)(=O)c4ccc(Cl)cc4)cc3CC(=O)N([C@@H](C)CO)C[C@H]2C)cc1,-0.117,211.6*
C[C@@H]1CN([C@H](C)CO)C(=O)Cc2cc(NS(=O)(=O)c3ccc(F)cc3)ccc2O[C@H]1CN(C)Cc1ccc(-c2ccccc2)cc1,0.646,65.2
COc1ccc(CN2C(=O)c3cccc4cccc(c34)C2=O)cc1S(=O)(=O)N1CCCCCC1,/,34.2
C[C@@H]1CN([C@@H](C)CO)C(=O)c2cccc(NC(=O)Nc3ccc(F)cc3)c2O[C@@H]1CN(C)S(C)(=O)=O,-0.0311,89.9*
